Compound activity as filed in PubChem BioAssay.
RECQ1 inh-1: blocks DNA unwinding by human RECQ1 | Potency, µM (series often up to 57.3 µM), hits mostly inhibitors | P46063 | 240,000 tested, 0.54% active | RECQ1 DNA unwinding, red fluorescence kinetic read | AID 2549; note: nearly all actives have a fitted effect of over 30% in size
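RECQ1T1 50 nM; forked duplex (20 bp + 30-nt ss tails) 200 nM, ATP 2 mM final; pH 8.0, 2 mM MgCl2, 2.5 ug/ml poly(dI-dC); 15 min compound preincubation; discontinuous kinetic read over 2 h at RT.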
GLS inh: glutaminase GLS (human) inhibition. GLS enzymatic activity, qHTS titration. Potency, µM (series often up to 45.5 µM), hits mostly inhibitors. O94925. 410,000 tested, 0.21% active. AID 624170
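Human kidney-isoform GLS in 45 mM KH2PO4 pH 8.2, 0.02% Tween-20, with compound, started with 1mM L-Glutamine (added stock). Glutamate oxidase/HRP/Amplex red coupled fluorescence read at start and after 30 min at RT.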
TDP1 block: inhibitors of human tyrosyl-DNA phosphodiesterase TDP1; Q9NUW8; Potency, µM (doses to about 130 µM), hits mostly inhibitors; 350,000 tested, 0.28% active; AID 485290; recombinant TDP1, AlphaScreen DNA substrate cleavage; note: nearly all actives have a fitted effect of over 40% in size
Target sequence (Q9NUW8 whole entry, looked up): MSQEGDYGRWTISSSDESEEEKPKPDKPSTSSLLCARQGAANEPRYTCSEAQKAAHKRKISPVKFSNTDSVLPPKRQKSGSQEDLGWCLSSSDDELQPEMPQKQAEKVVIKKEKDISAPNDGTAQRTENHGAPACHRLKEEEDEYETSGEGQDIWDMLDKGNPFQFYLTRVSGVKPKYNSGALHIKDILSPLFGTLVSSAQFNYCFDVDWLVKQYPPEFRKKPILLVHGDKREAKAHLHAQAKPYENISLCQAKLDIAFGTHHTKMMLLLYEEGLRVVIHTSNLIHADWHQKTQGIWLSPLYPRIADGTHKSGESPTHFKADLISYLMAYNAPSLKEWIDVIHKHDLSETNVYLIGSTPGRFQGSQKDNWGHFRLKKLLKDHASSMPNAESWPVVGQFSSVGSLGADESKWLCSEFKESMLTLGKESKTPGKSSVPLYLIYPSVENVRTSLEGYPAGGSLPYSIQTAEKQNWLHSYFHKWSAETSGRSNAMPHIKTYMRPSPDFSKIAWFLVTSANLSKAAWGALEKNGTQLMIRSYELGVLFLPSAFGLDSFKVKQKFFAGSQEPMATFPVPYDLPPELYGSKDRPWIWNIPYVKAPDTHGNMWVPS
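Enzyme-compound mixtures sat 15 min at room temperature, followed by a 5 min reaction with 15 nM final substrate and 10 min with AlphaScreen beads. Recombinant human Tdp1 was used at 1 nM final.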
Tb PGK inh: blocks T. brucei phosphoglycerate kinase; PGK/GAPDH coupled, Kinase-Glo luminescence, 60 min; Potency, µM (doses to about 57.5 µM), actives largely listed as inhibitors; 380,000 tested, 0.043% active; AID 602233; note: nearly all actives have a fitted effect of over 60% in size
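Luminescent ATP detection (Kinase-Glo Plus) follows a 60-minute room-temperature incubation, with wells lacking PGK as controls. Buffer: 100 mM TEA (pH 7.6), 5 mM MgCl2, 0.01% Tween-20. Coupling enzyme GAPDH (100 nM final) supplies unstable 1,3-BPG in-well.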
BLM helicase inh: Bloom syndrome helicase (human) inhibition; P54132; recombinant BLM DNA unwinding, fluorescence dequenching; Potency, µM (series often up to 56.1 µM), usual class: inhibitors; 350,000 tested, 0.2% active; AID 2528; note: nearly all actives have a fitted effect of over 35% in size
APE1 inh: APE1 (human) endonuclease inhibition. P27695. recombinant APE1, TAMRA/BHQ-2 abasic DNA cleavage fluorescence. Potency, µM (series often up to 65.8 µM), actives largely listed as inhibitors. 350,000 tested, 0.35% active; note: nearly all actives have a fitted effect of over 55% in size
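Kinetic fluorescence read (525 ex/598 em nm, three reads 60 s apart) of AP-site incision; signal = third minus first read. Enzyme 0.75 nM, dual-labelled THF duplex 50 nM, compound preincubation 15 min RT.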
RECQ1 inh conf: confirmation of human RECQ1 helicase inhibitors; RECQ1 helicase DNA unwinding, fluorescence; Potency, µM (doses to about 229 µM), most hits filed as inhibitors; AID 2708; 610 tested, 28% active; shares compounds with RECQ1 inh-1; note: nearly all actives have a fitted effect of over 45% in size
RECQ1 ADP FP: counter-screen for RECQ1 inhibitors: ADP displacement; Potency, µM (titrated, usually from 228 µM), hits mostly inhibitors; shares compounds with RECQ1 inh-1; AID 2711; 530 tested, 27% active; ADP fluorescence polarization displacement counterscreen; note: nearly all actives have a fitted effect of over 45% in size
RECQ1 inh-2: confirmation of human RECQ1 helicase inhibitors. Potency, µM (doses to about 119 µM), usual class: inhibitors. shares compounds with RECQ1 inh-1. recombinant RECQ1 DNA unwinding, red fluorescence. 1,100 tested, 15% active; note: nearly all actives have a fitted effect of over 50% in size
Large screens that a line does not name were inactive (follow-up assays come after a bar, where shown). Only some compounds are listed: those with a hit (about 0.85% of all), similar ones and a draw of the others. Calls come from the whole dose curve; as a rule, active = well fitted curve in the direction sought with a large enough effect; inconclusive = small, poorly fitted or top-dose-only effect, or another doubt; inactive = no such curve, though single readings can be large; an effect the other way counts as inactive or inconclusive.

CC[C@H](C)[C@H](NC(=O)[C@@H]1CCCN1C(=O)[C@H](Cc1cnc[nH]1)NC(=O)[C@@H](NC(=O)[C@H](Cc1ccc(O)cc1)NC(=O)[C@@H](NC(=O)[C@H](CCCN=C(N)N)NC(=O)CNC)C(C)C)[C@@H](C)CC)C(=O)O	none (no result: GLS inh, Tb PGK inh)
COC(=O)c1nc(Nc2cc(F)cc(F)c2)nc(NC2CCCC2)n1	none (no result: RECQ1 inh-1, GLS inh, Tb PGK inh, BLM helicase inh, APE1 inh)
Cc1cc(C)n(CCc2nc(-c3ccco3)cs2)n1	RECQ1 inh-1 35.5µM, BLM helicase inh inconclusive, APE1 inh inconclusive (no result: TDP1 block) | RECQ1 inh-2 inconclusive
CCOC(=O)c1c(N2C(=O)Nc3cc(Cl)c(Cl)cc3N2O)sc2c1CCCCC2	RECQ1 inh-1 inconclusive | RECQ1 inh-2 20µM
C=CCOC(=O)C1C(=O)CC(C)(O)C(C(=O)OCC=C)C1c1ccc(OCC)cc1 (configuration not stated)	none
CCOC(=O)CN[C@@H](C(=O)N1CC[C@H]1C(=O)NCc1ccc(/C(N)=N/O)cc1)C1CCCCC1	none (no result: RECQ1 inh-1, TDP1 block, Tb PGK inh, BLM helicase inh, APE1 inh)
CC(O)C#C[Si](C)(C)c1ccccc1 (configuration not stated)	none (no result: GLS inh, Tb PGK inh)
COc1ccc(-c2nn(-c3ccccc3)cc2C=O)cc1[N+](=O)[O-]	none (no result: RECQ1 inh-1)
Cc1ccc(C(=O)Nc2ccccc2C(=O)NC(Cc2c[nH]c3ccccc23)C(=O)O)cc1 (configuration not stated)	none | RECQ1 inh conf inactive | RECQ1 ADP FP inactive
CC(=O)Oc1ccc(C(=O)[C@H]2[C@H]3C(=O)N(c4ccc5ccccc5c4)C(=O)[C@H]3[C@@H]3C=CC=NN32)cc1	RECQ1 inh-1 32µM | RECQ1 inh-2 inconclusive
COC(=O)[C@H](COC(C)(C)C)NC(=O)O[C@@H]1C(=O)c2cc(OC)ccc2O[C@H]1c1cccc(OC)c1	none (no result: GLS inh, Tb PGK inh)
CN(C)C(=O)NC1CCCCCCC1	none (no result: GLS inh, Tb PGK inh)
CCOC(=O)C1OC1C(=O)N[C@@H](CC(C)C)C(=O)NCCC(C)C (some centres not stated)	none (no result: GLS inh, Tb PGK inh)
O=C(NC(Cc1c[nH]c2ccccc12)C(=O)O)/C(=C/c1ccc2c(c1)OCO2)NC(=O)c1ccccc1 (configuration not stated)	none | RECQ1 inh conf inactive | RECQ1 ADP FP inconclusive
Cc1cccc(N2CCN(C(=O)CCS(=O)(=O)c3ccc(Br)cc3)CC2C)c1 (configuration not stated)	RECQ1 inh-1 35.5µM, Tb PGK inh inconclusive (no result: TDP1 block) | RECQ1 inh-2 39.8µM
O=C(CN(Cc1ccccc1)S(=O)(=O)c1ccccc1)N/N=C/c1ccccc1[N+](=O)[O-]	none (no result: Tb PGK inh) | RECQ1 inh conf inactive | RECQ1 ADP FP inactive
CCOC(=O)c1ccc(N2N=C(C)/C(=C/C=C/c3ccco3)C2=O)cc1	RECQ1 inh-1 inconclusive | RECQ1 inh-2 inactive
Cc1ccc(C)c2[nH]c(=O)c(CN(Cc3ccc4c(c3)OCO4)Cc3nnnn3Cc3ccco3)cc12	RECQ1 inh-1 22.4µM, APE1 inh inconclusive | RECQ1 inh-2 inactive
CC(=O)c1ccc(N/C=C\C(=O)c2ccc(C)cc2)cc1	none
COc1cc(/C=C/C(=O)Nc2nc3ccc(S(=O)(=O)N(C)C)cc3s2)cc(OC)c1OC	RECQ1 inh-1 6.3µM, BLM helicase inh 5µM | RECQ1 inh-2 2.2µM
CCOC(=O)Cc1cc(=O)c2c(=O)n(-c3ccccc3)[nH]c2[nH]1	RECQ1 inh-1 inconclusive | RECQ1 inh-2 inactive
Nc1nc2[nH]cc(CCc3ccc(C(=O)NC(CCC(=O)O)C(=O)O)cc3)c2c(=O)[nH]1 (configuration not stated)	none (no result: RECQ1 inh-1, TDP1 block, Tb PGK inh, APE1 inh)
O=C(O)/C(=C\c1ccc(Cl)cc1)c1ccc(S(=O)(=O)N2CCCC2)s1	none (no result: RECQ1 inh-1, TDP1 block, BLM helicase inh)
COC(=O)[C@@H](NC(=O)N1CCc2nc(-c3ccccc3)c3c(c2C1)CO[C@@H](C)C3)C(C)C	none (no result: GLS inh, Tb PGK inh)
CSCC[C@H](NC(=O)[C@@H](NC(=O)[C@H](CCC(=O)O)NC(=O)[C@H](CCSC)NC(=O)[C@H](CC(N)=O)NC(=O)[C@H](CCC(=O)O)NC(=O)[C@H](CC(N)=O)NC(=O)[C@H](CO)NC(=O)[C@H](C)N)[C@@H](C)O)C(=O)O	none (no result: GLS inh, Tb PGK inh)
O=C(O)CCCC(=O)N1CCc2cc(S(=O)(=O)NCc3ccc(F)cc3)ccc21	none | RECQ1 inh conf inactive | RECQ1 ADP FP inactive
Cc1nc2cnc(N3CCOCC3)nc2n(Cc2ccc(F)cc2)c1=O	RECQ1 inh-1 0.631µM (no result: GLS inh, TDP1 block, Tb PGK inh) | RECQ1 inh-2 inactive
O=S(=O)(c1ccccc1F)N1CCN(c2nc(-c3cccs3)nc3ccccc23)CC1	none (no result: RECQ1 inh-1, GLS inh, Tb PGK inh, BLM helicase inh, APE1 inh)
